ROC1-CUL1 inh = inhibitors of human ROC1-CUL1 ubiquitin ligase activity. P62877+Q13616. in vitro K48 di-Ub FRET, acceptor:donor ratio, 45 min. inhibition, % at 10 µM. actives 0.6% (n = 140,000). AID 1347404; in the data active = inhibition above about 25%
Target sequence (P62877 whole entry, looked up): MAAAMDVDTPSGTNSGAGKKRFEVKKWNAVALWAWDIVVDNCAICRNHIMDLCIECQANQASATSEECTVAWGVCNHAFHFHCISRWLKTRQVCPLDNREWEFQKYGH
Target sequence (Q13616 whole entry, looked up): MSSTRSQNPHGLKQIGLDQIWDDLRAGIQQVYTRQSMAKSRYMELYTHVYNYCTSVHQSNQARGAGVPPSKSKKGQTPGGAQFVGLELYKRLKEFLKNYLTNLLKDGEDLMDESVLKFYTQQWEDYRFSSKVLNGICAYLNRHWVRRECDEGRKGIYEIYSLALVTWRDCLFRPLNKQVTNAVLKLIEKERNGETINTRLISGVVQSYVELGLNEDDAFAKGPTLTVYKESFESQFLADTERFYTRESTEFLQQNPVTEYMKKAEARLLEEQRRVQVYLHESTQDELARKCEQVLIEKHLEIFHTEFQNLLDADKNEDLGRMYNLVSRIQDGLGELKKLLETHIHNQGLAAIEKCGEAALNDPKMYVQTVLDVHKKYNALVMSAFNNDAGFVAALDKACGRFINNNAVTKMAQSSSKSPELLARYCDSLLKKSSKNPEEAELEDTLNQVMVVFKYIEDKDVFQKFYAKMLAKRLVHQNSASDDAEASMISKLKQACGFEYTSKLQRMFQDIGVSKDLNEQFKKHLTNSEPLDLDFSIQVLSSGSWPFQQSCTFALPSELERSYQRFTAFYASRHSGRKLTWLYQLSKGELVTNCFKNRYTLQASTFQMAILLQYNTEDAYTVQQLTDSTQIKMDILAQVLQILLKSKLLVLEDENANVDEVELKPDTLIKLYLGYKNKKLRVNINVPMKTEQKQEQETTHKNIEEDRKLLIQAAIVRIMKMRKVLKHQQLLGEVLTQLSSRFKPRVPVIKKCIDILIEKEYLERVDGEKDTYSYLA
* = called active by the depositor. Only a selection was taken, and hits are over-represented in it overall.

SMILES | ROC1-CUL1 inh
COc1cccc(/C=C2\C(=O)N(c3ccc(S(N)(=O)=O)cc3)N=C2C)c1 | 97*
C/C(C(=O)Nc1ccc(C(=O)c2ccccc2)cc1N)=C(/C)c1nc2ccccc2[nH]1 | -4
Oc1ccc(NCc2ccccc2OCc2ccccc2Cl)cc1 | -31
CC(C)(C)c1[nH]nc2c1C(c1c(F)cccc1Cl)C(C#N)C(=N)O2 (configuration not stated) | 13
COc1cc(CNCCO)cc(Br)c1OCc1cccs1 | 10
CCN=C1CC=C(Br)C=C(C(=O)/C=C/c2ccc(Cl)cc2)C1=O | 17
Cc1ccc(OCCCCN2CCNCC2)c(C(C)(C)C)c1 | 25*
O=C(O)c1cccc(Sc2ccc(Cl)cc2)c1 | 6
Oc1ccc(NCc2ccccc2OCc2ccccc2)cc1 | 6
O=C1NN(c2ccccc2)C(=O)/C1=C/c1ccc(OCc2ccc(Cl)c(Cl)c2)cc1 | -13
COCC(=O)Nc1ccccc1C(=O)O | 0
O=C(Nc1ccc(N2CCC(NCC3COc4ccccc4O3)CC2)cc1)C1CCCC1 (configuration not stated) | 0
CCC(C)C(=O)N1CCC(Oc2ccc(C(=O)NCCN(C)C)cc2Cl)CC1 (configuration not stated) | 13
CCOc1ccccc1NC(=O)c1ccccn1 | -9
CC1=NC(=O)C(C(=O)/C=C/c2ccc3c(c2)OCO3)=C(C)C1 | -7
COc1ccc(NC(=O)c2nn(C)c3c2CSc2ccc(C)cc2-3)cc1OC | 6
CCCCCCCCCCCCCCCCCCN(C)c1ccc(/C=C/c2cc[n+](C)cc2)cc1 | 7
CCOC(=O)C1=C(C)N=c2s/c(=C/c3ccc(O)cc3)c(=O)n2C1c1cc(OC)ccc1OC (configuration not stated) | -3
Oc1ccc(NCc2ccccc2OCc2ccccc2F)cc1 | 10
CCCC1=Nc2cc(C(=O)NCCc3ccc(OC)cc3OC)ccc2Sc2ccccc21 | 5
O=S(=O)(NCC(c1ccco1)N1CCN(c2ccc(F)cc2)CC1)c1cc(F)ccc1F (configuration not stated) | -3
Cc1cccc(N2C(=O)/C(=C/c3cccn3-c3cccc(C(=O)O)c3)C(=O)NC2=S)c1 | 15
COCCN1C(=O)/C(=C/c2ccc(-c3ccc(C(=O)O)c(Cl)c3)o2)SC1=Nc1ccccc1 | 2
Cc1[nH][nH]c(=O)c1C(c1c(C)[nH][nH]c1=O)c1cn(C)c2ccccc12 | 26*
CCC(C)NC(=O)c1ccccc1NC(=O)c1ccncc1 (configuration not stated) | 6
SMILES | ROC1-CUL1 inh
Cc1ccc(OCCCOc2ccc(Br)cc2/C=C2\C(=O)NN(c3ccccc3)C2=O)cc1 | 61*
CC(C)(C)N1CSC(=S)N(c2ccc(Br)cc2)C1 | -11
CC(=O)c1ccc(NC(=O)/C=C/c2ccc(C)o2)cc1 | 7
Cc1cccc(NS(=O)(=O)c2ccc3c(c2)[C@H]2C=CC[C@H]2[C@@H](c2ccc(C(C)(C)C)cc2)N3)c1 | -2
COc1ccc(C(=O)NNC(=O)c2ccc(Cl)c(Cl)c2)cc1OC | -1
Cc1ccc(N2NC(=O)/C(=C/c3ccc(F)cc3)C2=O)cc1C | 78*
O=C(CN1CCN(c2cc(Cl)cc3ncccc23)CC1)c1ccc(O)c(O)c1 | 84*
O=C(O)CN1C(=O)/C(=C2\SC(=S)N(C(Cc3ccccc3)C(=O)O)C2=O)c2ccccc21 (configuration not stated) | 4
O=C(O)COc1ccc(/C=C2\SC(=O)N(c3cccc(Cl)c3)C2=O)cc1 | -10
COC(=O)c1ccc(-n2c(C)ccc2C)cc1 | 1
COc1ccc2c(c1)CCc1sc(NC(=O)c3ccc(Cl)cc3)nc1-2 | 11
O=C(O)COc1ccc(Br)cc1/C=C1/SC(=O)N(CC(=O)N2CCCC2)C1=O | -9
CN1C(=O)C=C(c2ccccc2)CC1=O | 99*
O=C(Cc1ccccc1)Nc1cc(Cl)ccc1O | -5
COc1ccc(NC(=O)NCc2c(-n3cccc3)sc3c2CCCC3)c(OC)c1 | 2
CCOc1cc(/C=C2\C(=O)NN(c3ccc(Cl)cc3)C2=O)cc(I)c1O | 6
CN1CCN(C(CNC(=O)c2ccc(F)cc2)c2ccc3c(c2)OCO3)CC1 (configuration not stated) | 0
CN(C)c1ccc(/C=C/C(=O)c2ccc3c4c(cccc24)CC3)cc1 | 4
CCOc1ccc(CCNC(=O)C2COc3ccccc3C2)cc1OCC (configuration not stated) | -2
CCN1CC=C2C(C#N)C(=N)C(C#N)(C#N)[C@H](c3ccc4c(c3)OCO4)[C@H]2C1 (some centres not stated) | -5
CC(=O)c1ccccc1Sc1ccc(Cl)cc1 | 8
COc1cc(/C=C2\SC(=O)N(c3cccc(Cl)c3)C2=O)cc(Br)c1OC | 2
CC1(C)CC2(C)CC3=C(C(=O)C(O)C(C)(C)C3)C(C(=O)O)(C1)C2 (configuration not stated) | 6
Cn1c2cccc3cccc(c32)[n+]2nc3c(cc12)c1cccc2cccc3c21 | 95*
CCC1CN(C(=O)Nc2cccc3c2CCCC3)c2ccccc2O1 (configuration not stated) | -8
SMILES | ROC1-CUL1 inh
COc1ccc(OC)c(S(=O)(=O)NC2CCCCC2)c1 | 8
CC(C)N1C(=O)/C(=C\c2ccc(N(C)C)cc2)C(=O)N(Cc2ccco2)C1=O | 11
O=C1CCCCN1CC(=O)N(CC1CCN(C2CCCC2)CC1)CC1CCCO1 (configuration not stated) | -6
Nc1nc2cc(N)c(N)cc2s1 | 93*
COc1ccc(OCc2nc(C(=O)NC(C)C)co2)cc1 | -6
CCOC(=O)c1ccc(NC(=O)CCCCCN2C(=O)c3ccccc3C2=O)cc1 | -1
CN1CCc2sc(N)c(C#N)c2C1 | -11
O=C1NN(c2ccc(Br)cc2)C(=O)/C1=C\c1ccc(-c2ccccc2)o1 | -1
CCCCC1(C)OC(=O)C(=Cc2ccc(-c3cc(C(=O)O)ccc3Cl)o2)C(=O)O1 (configuration not stated) | 85*
Cc1ccccc1COc1ccc(Br)cc1/C=C1\C(=O)NN(c2ccccc2)C1=O | 49*
CCOc1ccccc1NC(=O)Cn1c(=O)n(CCCC(=O)NCc2ccc(C)cc2)c(=O)c2ccccc21 | -2
COc1cc(/C=C2\SC(=O)N(Cc3ccc(F)cc3)C2=O)c(Br)cc1OCC(=O)O | 9
C(=C\c1cccnc1)/c1ccc(/C=C/c2cccnc2)cc1 | 0
CCOc1cc(CNc2ccc(O)cc2)cc(Br)c1OCc1ccccc1 | 4
O=S(=O)(c1ccccc1)C12Cc3ccccc3C1C1(S(=O)(=O)c3ccccc3)Cc3ccccc3C21 (configuration not stated) | -2
N=C1CC(=O)Nc2nnc(SCCc3ccccc3)n21 | -1
c1ccc2cc(N3CCCCC3)ncc2c1 | 65*
CC(C)n1cc(NC(=O)c2ccc(C3CCCN3)s2)nn1 (configuration not stated) | 1
Cc1cccc(N2C(=O)/C(=C/c3cccn3-c3cccc(C(F)(F)F)c3)C(=O)NC2=S)c1C | 53*
COc1ccccc1CNC(=O)Cn1ncc2c(=O)oc3ccc(C)cc3c21 | 2
CCN1CC=C2C(C#N)C(=N)C(C#N)(C#N)C(c3cccc(F)c3)C2C1 (configuration not stated) | 47*
COc1ccc(C(=O)N2CCC(N3CCCC(C(=O)NC4CC4)C3)CC2)o1 (configuration not stated) | -1
COc1ccc(-c2occ(C(=O)O)c2C(=O)O)cc1 | 47*
